# From PubChem
# OTUD3 inh: inhibitors of human OTUD3 deubiquitinase | inhibition, % at 25 µM | purified OTUD3, Ub-rhodamine fluorescence, 2 h | 0.7% of 47,000 active
# USP28 inh: blocks human USP28 ubiquitin-rhodamine cleavage. inhibition, % at 25 µM. purified USP28, Ub-rhodamine cleavage fluorescence, 30 min. Q96RU2. 3% of 47,000 active
# USP30 block: inhibitors of human USP30 deubiquitinase | 5.3% of 47,000 active | purified USP30, Ub-rhodamine cleavage fluorescence | inhibition, % at 25 µM
# Target sequence (Q70CQ3 whole entry, looked up): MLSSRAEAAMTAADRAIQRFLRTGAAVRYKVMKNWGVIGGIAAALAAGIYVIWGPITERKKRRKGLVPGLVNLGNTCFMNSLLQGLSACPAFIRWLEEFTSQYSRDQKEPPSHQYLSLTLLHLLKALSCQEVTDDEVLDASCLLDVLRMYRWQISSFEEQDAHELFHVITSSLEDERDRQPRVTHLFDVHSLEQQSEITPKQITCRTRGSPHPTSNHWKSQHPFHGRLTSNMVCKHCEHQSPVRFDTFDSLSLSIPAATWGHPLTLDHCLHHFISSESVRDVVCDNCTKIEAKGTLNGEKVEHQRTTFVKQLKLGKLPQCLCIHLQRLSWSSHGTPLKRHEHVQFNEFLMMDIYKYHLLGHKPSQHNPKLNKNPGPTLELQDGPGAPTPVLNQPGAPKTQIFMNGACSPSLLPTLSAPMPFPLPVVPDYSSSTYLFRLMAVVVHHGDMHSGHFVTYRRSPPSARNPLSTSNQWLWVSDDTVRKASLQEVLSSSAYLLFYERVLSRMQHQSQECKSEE
# USP17 inh: blocks human USP17 ubiquitin-rhodamine cleavage; inhibition, % at 50 µM; AID 1645855; purified USP17, Ub-rhodamine cleavage fluorescence, 3 h; 6.5% of 47,000 active; A8MUK1
# Numbers without * were called inactive; i = inactive; . = no result given. The list is not random: actives were taken first. Their share in the collection is about 11%. No stated cut-off is given here; in the data, active means inhibition above about 30%; inactive means the rest.
SMILES,OTUD3 inh,USP28 inh,USP30 block,USP17 inh
O=C(Cn1c(=O)[nH]c2c(-c3ccccc3)c[nH]c2c1=O)NCc1ccccc1Cl,-11,-35,-96,-20
CCN1CCc2nc(NC(=O)CCCOc3ccc(C(C)=O)cc3)sc2C1,7,13,36*,44*
COc1ccnc2c1c(=O)n(CC(=O)N1CCCC1)c(=O)n2C,-8,-12,-36,-9
CS(=O)(=O)c1cccc(C(=O)Nc2sc3c(c2C(N)=O)CCCC3)c1,8,0,15,36*
O=C(Nc1ccc2c(c1)OCCO2)C1CN(C(=O)c2ccc3c(c2)OCO3)C1,7,43*,5,0
Cc1cc(NC(=O)c2ccc(-c3cc(C(F)(F)F)ccc3Cl)o2)no1,-3,0,13,14
CCOC(=O)c1c(-c2ccc(C)o2)csc1NC(=O)COC(=O)c1cc(=O)[nH]c2ccccc12,-2,.,.,37*
COc1ccc(/C(C#N)=C/c2cn[nH]c2)cc1,6,4,2,-21
COCCNC(=O)c1nc(-c2cn(-c3ccccc3)nc2C)no1,0,-3,-7,0
COc1ccc(CC(=O)N2CCN(S(=O)(=O)c3ccc4c(c3)OCCCO4)CC2)cc1,-6,-6,-10,-9
COc1ccc(CC(NC(C)=O)C(=O)NC2CCN(c3nc(OC)nc(OC)n3)CC2)cc1 (configuration not stated),12,18,32*,17
COc1ccc(CCNC(=O)c2cnc3sc4c(n3c2=O)CCCC4)cc1OC,-6,40*,0,-20
COCCCn1c(C(N)=O)cc2c(=O)n3cccc(C)c3nc21,27,16,19,40*
Cc1ccc(O)c(-c2cc(C(=O)Nc3ccccc3Cl)[nH]n2)c1,-7,6,27,68*
Cc1cccc(OCC(=O)Nc2cnc(-c3ccccc3)nc2)c1,-17,-23,-111,-12
Cc1nc(C2COCCN2Cc2csc(C)n2)cc(=O)[nH]1 (configuration not stated),15,9,29,14
Cc1ccccc1CNC(=O)CCn1cnc2ccccc2c1=O,3,14,-11,-32
COc1ccc(Cl)cc1NC(=O)C1C2C(=O)N(c3ccc4c(c3)OCO4)C(=O)C2C2c3ccccc3C=CN12 (configuration not stated),-57,-11,i,-56
COc1ccc(NC(=O)Cn2c(C)cc(=O)n3nc(-c4cccc(C)c4)nc23)cc1,-29,3,31*,16
Cc1ccc(CNC(=O)N2CCC(c3nc(C(=O)N(C)C)c(C)o3)CC2)cc1,11,10,31*,17
O=C(c1[nH]nc2c1CCc1ccccc1-2)N1CCN(c2ncccn2)CC1,-9,-3,-5,-1
COc1cc(OC)c(OC)cc1/C=C1\Oc2cc(OCC(=O)NCC(=O)O)ccc2C1=O,-128,-115,i,-67
O=S(=O)(Nc1ccc2oc(-c3ccncc3)nc2c1)c1ccccc1,16,32*,30*,55*
COCCn1nnnc1CN1CCC(Nc2nc3c(c(=O)[nH]2)CCCC3)CC1,1,7,5,2
O=C(CSc1nnc2c3ccccc3nc(-c3ccc(F)cc3)n12)N1CCOCC1,7,6,13,-4
SMILES,OTUD3 inh,USP28 inh,USP30 block,USP17 inh
Cc1oc2ncn3nc(-c4ccncc4)nc3c2c1C,-8,-15,-11,-2
COc1ccc(C(=O)Nc2cc(-c3ccccn3)no2)cn1,15,63*,20,5
CS(=O)(=O)c1cccc(S(=O)(=O)N2CCc3nc4ncc(Cl)cc4cc3C2)c1,-42,-29,-218,-9
O=S(=O)(c1ccccc1F)N1CCN(c2nnnn2-c2ccccc2)CC1,22,10,15,13
CC(C)N(Cc1cc(=O)[nH]c2ccccc12)C(=O)c1cccc(Cl)c1,14,11,27,12
O=C(NCC1CCCO1)c1cn(Cc2ccccc2)nc1-c1cccnc1 (configuration not stated),1,-9,-10,0
Cc1nc(SCC(=O)Nc2cccc(Cl)c2)c2sc3nc4c(cc3c2n1)COC(C)(C)C4,11,15,32*,34*
O=C(c1ccccc1F)N1CCCn2nnc(CN3CCCCC3)c2C1,4,-1,0,-31
Cc1ccc(CNC(=O)Cn2c(=O)cc(-c3nc(C)no3)c3ccccc32)cc1,-4,-6,-7,42*
O=c1ccc(-c2noc(CCc3c[nH]c4ccccc34)n2)c[nH]1,-25,42*,-93,-28
O=C(COc1ccc(F)cc1)Nc1cnc(-c2ccc(Cl)cc2)nc1,16,23,35*,74*
O=C(COC(=O)c1cc(=O)[nH]c2ccccc12)c1ccc(Cl)cc1,-10,-10,-9,-4
O=C(C[C@@H]1CCN2C[C@@H]1CCCOc1ccccc1CN(C(=O)COc1ccccc1)CC2=O)N1CCOCC1,2,55*,79*,71*
CCOc1ccc(NC(=O)CSc2nnc(Cc3cccc4ccccc34)n2C)cc1,7,67*,46*,65*
Cc1cccc(-n2cnc(C(=O)NCc3ccc(F)cc3)c2)n1,8,29,35*,83*
CC1(C)CC(=O)C2=C(C1)SC(c1ccccc1)=CC2c1ccccc1 (configuration not stated),-1,0,7,-7
COC(=O)c1c(C)[nH]c(C(=O)C(C)OC(=O)CCC2CCCC2)c1C (configuration not stated),-6,79*,-8,5
CC(=O)C1=C(O)[C@@]2(O)C(=O)c3c(c(C)c4ccc(C)c(O)c4c3O)C[C@H]2[C@@H](N)C1=O,51*,66*,-126,49*
Cn1ncc2c(NCCc3cccs3)nc(N3CCCCC3)nc21,-31,-4,-50,-12
Cc1cccnc1C(=O)N[C@@H]1C[C@@H](Oc2ccccc2)[C@H](O)[C@H]1O,0,-7,-14,-1
O=C(CC1CCCCC1)N1CCCC(c2nn(CCOc3ccccc3)c3nccnc23)C1 (configuration not stated),27,23,35*,26
O=C(CSc1nc2cc(C(F)(F)F)ccc2s1)NCC(=O)c1ccccc1,-8,5,0,91*
O=C(CCc1ccc(S(=O)(=O)N2CCOCC2)cc1)NC(c1ccccc1)c1ccccc1,6,11,30,6
Cc1ccc(-n2nnc3c(=O)n(CC(=O)Nc4cc(C)on4)cnc32)cc1,-6,-5,-6,32*
NC(=O)c1cc(NC(=O)c2ccc3ccccc3c2)cc(C(N)=O)c1,7,57*,66*,66*
COc1ccc(C(CNC(=O)c2sc3ccccc3c2Cl)N(C)C)cc1 (configuration not stated),-2,-13,-23,-13
CCOc1ccccc1NC1c2ccccc2C(=O)N1c1cccnc1 (configuration not stated),-10,1,-8,43*
